In PubChem BioAssay (EPA / NIEHS) one finds outcome and AC50 data, which are given here for 6 molecules.

Structures are written as SMILES. Records with an inconclusive call do not appear. Active and inactive are the calls of the source. Rule for the calls, unless noted: active = hit-call score of the fitted dose curve at least 0.9, where 1 is the maximum; inconclusive = response in the unintended direction; inactive = score below 0.9.

The nature of assay [1]: TOX21_p53_BLA_p2_viability: Viability Assessment in the Tox21 HCT-116 p53 Agonism Beta-lactamase Assay, Phase 2 (AID 2283591).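 Note: compound exposure lasted 16 h at 37 °C; actives lower the ATP signal meaning cytotoxicity.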 In outline:
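HCT116 p53-bla cells, 4000/well, dosed after 5 h plating (217-fold dilution of DMSO stocks) and incubated 16 h at 37C. Viability taken as cellular ATP by CellTiter-Glo luminescence after 30 min RT; signal loss marks cytotoxicity.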

Assay [2] concerns the target Cellular tumor antigen p53 (Homo sapiens) (UniProt P04637). In words: TOX21_p53_BLA_p2_ratio: Tox21 HCT-116 p53 Agonism Beta-lactamase Assay, Ratio, Phase 2 (AID 2283592). In outline: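 Cleaved-to-uncleaved substrate ratio (460 vs 530 nm) measured in HCT116 cells with an inducible beta-lactamase reporter linked to p53 activity. Compounds incubated 16 h at 37C before 2 h room-temperature CCF4-AM loading.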

For assay [3] the target is unchanged. The experiment in a line: TOX21_p53_BLA_p3_ratio: Tox21 HCT-116 p53 Agonism Beta-lactamase Assay, Ratio, Phase 3 (AID 2283596). In outline:
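Cells were seeded at 4000/well, rested 5 h at 37C, then dosed with DMSO compound solutions (217-fold dilution) for 16 h. CCF4-AM substrate was loaded for 2 h at room temperature, and the 460/530 nm emission ratio was fitted for gain of signal versus DMSO.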

Assay [4] shares this target. The experiment in a line: TOX21_p53_BLA_p5_ratio: Tox21 HCT-116 p53 Agonism Beta-lactamase Assay, Ratio, Phase 5 (AID 2283599). In outline: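 HCT-116 p53-bla cells (4000/well) plated 5 h, dosed with compound (217-fold DMSO dilution) for 16 h at 37 C; CCF4-AM substrate 2 h at room temperature. Activity is the 460/530 nm emission ratio (405 nm excitation), fitted in gain-of-signal direction versus DMSO.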

Assay [5] can be described thus: TOX21_p53_BLA_p5_viability: Viability Assessment in the Tox21 HCT-116 p53 Agonism Beta-lactamase Assay, Phase 5 (AID 2283600). In outline:
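Viability is taken from cellular ATP content, measured by luciferase luminescence in the same wells after the beta-lactamase ratio read. Cells are seeded at 4000 per well and exposed to DMSO-dissolved compounds, diluted 217-fold, for 16 h.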

The target in assay [6] is Cellular tumor antigen p53 (Homo sapiens) (UniProt P04637). In words: TOX21_p53_BLA_p4_ratio: Tox21 HCT-116 p53 Agonism Beta-lactamase Assay, Ratio, Phase 4 (AID 2283601). In outline: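 HCT-116 p53 beta-lactamase reporter cells (4000/well) preincubated 5 h, then compound (217-fold dilution of DMSO stock) for 16 h at 37C. CCF4-AM substrate added 2 h at room temperature; 460/530 nm emission ratio fitted upward versus DMSO.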

A short description of assay [7]: CCTE_Harrill_HTTr_Viability_MCF7: CCTE's 6-hour Cell Viability Assessment for the High-Throughput Transcriptomics (HTTr) Platform, in MCF-7 cells cultured in DMEM + 10% fetal bovine serum, Harrill Lab (AID 2284010; active = hit-call score of the fitted dose curve at least 0.9, where 1 is the maximum; inactive = score below 0.9). In outline: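 Eight-point concentration series, six-hour exposure. Propidium iodide exclusion imaged to assess membrane integrity as a cytotoxicity readout; bidirectional fitting was done with DMSO as negative control and activity baseline.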

Assay [8] in a line: CCTE_Harrill_HTTr_Apoptosis_MCF7: CCTE's 6-hour Apoptosis Assessment for the High-Throughput Transcriptomics (HTTr) Platform, in MCF-7 cells cultured in DMEM + 10% fetal bovine serum, Harrill Lab (AID 2284011; active = hit-call score of the fitted dose curve at least 0.9, where 1 is the maximum; inactive = score below 0.9). In outline: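 Cells are dosed with test chemicals at eight concentrations and imaged 6 hours later for caspase-3/7 activity using a green fluorogenic detection reagent. Activity is fitted in both directions against DMSO controls.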

The target of assay [9] is PGR (gene 5241) (UniProt P06401). In words: TOX21_PR_BLA_Followup_Antagonist_ratio: Tox21 HEK293 Progesterone Receptor (PR) Antagonism Beta-lactamase Follow-Up Assay, Ratio (AID 2283934).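 Note: PR-UAS-bla HEK293T cells stimulated with 1 nM R5020 agonist for 16 hr.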 In outline:
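Measured in PR-UAS-bla HEK293T cells co-treated with compound and 1 nM promegestone for 16 hr; beta-lactamase ratio read after 2 h FRET substrate loading, with parallel CellTiter-Glo cytotoxicity.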

The nature of assay [10]: TOX21_PR_BLA_Followup_Agonist_viability: Viability Assessment in the Tox21 HEK293 Progesterone Receptor (PR) Agonism Beta-lactamase Follow-Up Assay (AID 2283935).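 Note: signal loss means lower viability so actives are cytotoxic.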 In outline:
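Viability is read as CellTiter-Glo luminescence, where loss of signal indicates cytotoxicity. The cells are PR-UAS-bla HEK293T given compounds for 16 hr at 37C and 5% CO2, in the same wells used for the bla readout.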

Assay [11] in a line: TOX21_PR_BLA_Followup_Antagonist_viability: Viability Assessment in the Tox21 HEK293 Progesterone Receptor (PR) Antagonism Beta-lactamase Follow-Up Assay (AID 2283936).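 Note: cells exposed to compound with R5020 agonist for 16 h; hits lower the luminescence signal meaning cytotoxicity.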 In outline: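 PR-UAS-bla HEK293T cells in medium with 2% charcoal-stripped FBS were treated with compounds plus R5020 for 16 hr at 37C. After the beta-lactamase read, CellTiter-Glo was added to the same wells and luminescence read after 30 min at room temperature.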

Assay [12] concerns the target PGR (gene 5241) (UniProt P06401). The experiment in a line: TOX21_PR_LUC_Followup_Antagonist: Tox21 HEK293 Progesterone Receptor (PR) Antagonism Luciferase Follow-Up Assay (AID 2283938).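 Note: curve fitted upward as signal gain over DMSO baseline despite antagonist label.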 In outline:
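A follow-up to the PR bla screen using HEK293-PR-A-luc cells, multiplexed with cell viability to flag cytotoxicity. Reporter luminescence after 16 h compound exposure was analysed relative to DMSO.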

Assay [13] in a line: TOX21_PR_LUC_Followup_Antagonist_viability: Viability Assessment in the Tox21 HEK293 Progesterone Receptor (PR) Antagonism Luciferase Follow-Up Assay (AID 2283940). In outline: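 Loss of CellTiter-Glo ATP signal indicates cytotoxicity in HEK293-PR-A-luc cells grown in 10% charcoal-stripped FBS medium, seeded 3,000 per well and incubated 16 h with compound at 37C.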
Assay [14] can be described thus: TOX21_PR_LUC_Followup_Agonist_viability: Viability Assessment in the Tox21 HEK293 Progesterone Receptor (PR) Agonism Luciferase Follow-Up Assay (AID 2283941).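 Note: loss of signal means cytotoxicity so actives lower viability.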 In outline: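 Seeding: HEK293-PR-A-luc, 3,000 cells/well, 5 h at 37C. Treatment: compound in DMSO, 16 h, 37C. Read: CellTiter-Glo ATP luminescence, signal loss taken as lower viability.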
A short description of assay [15]: CCTE_Deisenroth_DEVTOX-GLR_legacy_CellCount: (Legacy) Viability Assessment in CCTE's DevTox GLR-Endo Assay, Deisenroth Lab (AID 2284331; active = hit-call score of the fitted dose curve at least 0.9, where 1 is the maximum; inactive = score below 0.9). As to conditions: actives raise or lower the signal. In outline: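 RUES2-GLR human pluripotent cells were seeded 24 h, then differentiated 48 h with two compound doses at 24 h intervals (10-point, 1 nM - 200 uM). Fixed nuclei were imaged and counted; bidirectional fitting versus 0.2% DMSO.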

Assay [16] deals with SRY-box transcription factor 17 (SOX17) Protein Expression, Deisenroth Lab, SOX17 (gene 64321). In words: CCTE_Deisenroth_DEVTOX-GLR_legacy_Sox17: (Legacy) CCTE's DevTox GLR-Endo Assay Evaluation of SRY-box transcription factor 17 (SOX17) Protein Expression, Deisenroth Lab (AID 2284341; active = hit-call score of the fitted dose curve at least 0.9, where 1 is the maximum; inactive = score below 0.9). As to conditions: actives raise or lower the signal. In outline: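 Percent SOX17-positive cells, scored by high-content imaging as mean intensity exceeding pluripotent-control median by 5x BMAD, divided by cell count. Human RUES2-GLR endoderm differentiation, 48 h, two exposures 24 h apart, 1 nM–200 uM; DMSO-referenced bidirectional fitting.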

Assay [17] has as its system SRY-box transcription factor 2 (SOX2) Protein Expression, Deisenroth Lab, SOX2 (gene 6657). The experiment in a line: CCTE_Deisenroth_DEVTOX-GLR_legacy_Sox2: (Legacy) CCTE's DevTox GLR-Endo Assay Evaluation of SRY-box transcription factor 2 (SOX2) Protein Expression, Deisenroth Lab (AID 2284346; active = hit-call score of the fitted dose curve at least 0.9, where 1 is the maximum; inactive = score below 0.9). In outline:
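Read-out: fraction of Sox2+ cells by high-content fluorescence imaging of fixed RUES2-GLR cells after 48 h differentiation with two 24 h-spaced exposures. Positivity cutoff 5x BMAD above endoderm control median; 0.2% DMSO median subtracted.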

Assay [18] concerns SRY-box transcription factor 17 (SOX17) Protein Expression, Deisenroth Lab, SOX17 (gene 64321). In words: CCTE_Deisenroth_DEVTOX-GLR_Endo_SOX17: CCTE's DevTox GLR-Endo Assay Evaluation of SRY-box transcription factor 17 (SOX17) Protein Expression, Deisenroth Lab (AID 2284413; active = hit-call score of the fitted dose curve at least 0.9, where 1 is the maximum; inactive = score below 0.9). In outline:
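Human RUES2-GLR cells carrying an inducible fluorescent reporter are differentiated in defined media for 48 h and dosed twice, 24 h apart. After fixation and nuclear staining, imaging yields SOX17+ cell percentage relative to 0.2% DMSO-treated differentiated cells.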

For assay [19], the system named is Brachyury (BRA) Protein Expression, TBXT (gene 6862). The experiment in a line: CCTE_Deisenroth_DEVTOX-GLR_Endo_BRA: CCTE's DevTox GLR-Endo Assay Evaluation of Brachyury (BRA) Protein Expression, Deisenroth Lab (AID 2284417; active = hit-call score of the fitted dose curve at least 0.9, where 1 is the maximum; inactive = score below 0.9). In outline:
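Endpoint is the fraction of BRA reporter-positive cells over total nuclei, corrected by subtracting the 0.2% DMSO value. Chemicals (1 nM - 200 uM, 10 points) were dosed twice during 48 h differentiation of RUES2-GLR cells, read by imaging.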

Assay [20] can be described thus: CCTE_Deisenroth_DEVTOX-GLR_Endo_CellCount: Viability Assessment in CCTE's DevTox GLR-Endo Assay, Deisenroth Lab (AID 2284420; active = hit-call score of the fitted dose curve at least 0.9, where 1 is the maximum; inactive = score below 0.9). In outline: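 Viability in differentiating RUES2-GLR cultures is scored by fluorescent nuclear counts after 48 h and two 24-hourly chemical treatments, as percent change from the 0.2% DMSO control.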
In assay [21] the test system is SRY-box transcription factor 17 (SOX17) Protein Expression, Deisenroth Lab, SOX17 (gene 64321). The experiment in a line: CCTE_Deisenroth_DEVTOX-GLR_Pluri_SOX17: CCTE's DevTox GLR-Pluri Assay Evaluation of SRY-box transcription factor 17 (SOX17) Protein Expression, Deisenroth Lab (AID 2284427). In outline:
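Seed cells 24 h; differentiate 48 h, dosing at 0 and 24 h (1 nM - 200 uM); fix, stain nuclei, image 5 fields per well; count SOX17+ cells over total cells and subtract 0.2% DMSO control.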

A short description of assay [22]: CCTE_Deisenroth_DEVTOX-GLR_Pluri_CellCount: Viability Assessment in CCTE's DevTox GLR-Pluri Assay Evaluation of Total Cell Counts, Deisenroth Lab (AID 2284430; active = hit-call score of the fitted dose curve at least 0.9, where 1 is the maximum; inactive = score below 0.9). In outline:
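Cytotoxicity readout: fluorescent nuclei counts by high-content imaging, expressed as percent change relative to 0.2% DMSO. Human RUES2-GLR pluripotent line differentiated 48 h, dosed twice at 24-h intervals across 1 nM - 200 uM (10 points).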

Sequence of Cellular tumor antigen p53 (Homo sapiens) (P04637 whole entry, looked up): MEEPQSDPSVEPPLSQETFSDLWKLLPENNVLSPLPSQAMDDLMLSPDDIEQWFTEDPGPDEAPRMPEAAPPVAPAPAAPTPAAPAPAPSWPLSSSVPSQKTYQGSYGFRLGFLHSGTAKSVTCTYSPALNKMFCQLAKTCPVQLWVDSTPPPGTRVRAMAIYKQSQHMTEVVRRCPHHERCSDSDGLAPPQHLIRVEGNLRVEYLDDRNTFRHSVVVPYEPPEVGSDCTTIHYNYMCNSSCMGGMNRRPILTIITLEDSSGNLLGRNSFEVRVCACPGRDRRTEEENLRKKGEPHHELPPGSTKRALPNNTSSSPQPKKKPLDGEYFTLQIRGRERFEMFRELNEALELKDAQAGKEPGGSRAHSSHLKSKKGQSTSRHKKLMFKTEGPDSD
Sequence of PGR (gene 5241) (P06401 whole entry, looked up): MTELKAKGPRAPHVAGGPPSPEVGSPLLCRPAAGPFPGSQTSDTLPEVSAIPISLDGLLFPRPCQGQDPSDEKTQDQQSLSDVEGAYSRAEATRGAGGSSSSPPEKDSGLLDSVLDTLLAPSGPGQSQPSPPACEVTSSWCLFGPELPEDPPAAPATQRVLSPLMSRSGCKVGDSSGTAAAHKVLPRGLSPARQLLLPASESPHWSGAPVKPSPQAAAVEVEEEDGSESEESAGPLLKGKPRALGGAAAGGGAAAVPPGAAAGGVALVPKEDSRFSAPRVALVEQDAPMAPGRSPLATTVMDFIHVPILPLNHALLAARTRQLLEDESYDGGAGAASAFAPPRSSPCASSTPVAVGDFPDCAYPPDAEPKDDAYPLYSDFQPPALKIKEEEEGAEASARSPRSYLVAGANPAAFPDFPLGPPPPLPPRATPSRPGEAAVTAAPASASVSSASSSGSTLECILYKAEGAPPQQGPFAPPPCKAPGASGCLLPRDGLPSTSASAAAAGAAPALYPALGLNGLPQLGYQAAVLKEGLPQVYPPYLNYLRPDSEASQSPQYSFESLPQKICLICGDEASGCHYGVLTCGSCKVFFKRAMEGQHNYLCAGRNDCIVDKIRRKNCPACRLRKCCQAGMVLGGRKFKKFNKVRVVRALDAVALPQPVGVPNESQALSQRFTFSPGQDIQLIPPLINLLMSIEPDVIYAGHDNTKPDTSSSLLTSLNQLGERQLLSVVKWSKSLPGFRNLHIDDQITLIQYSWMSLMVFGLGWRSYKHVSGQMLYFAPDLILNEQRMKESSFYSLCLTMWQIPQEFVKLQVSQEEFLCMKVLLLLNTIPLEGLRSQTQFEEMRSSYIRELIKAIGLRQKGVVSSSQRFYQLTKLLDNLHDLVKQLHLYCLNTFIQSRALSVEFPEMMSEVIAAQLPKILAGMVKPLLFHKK

Regarding `O=C1OCCN1N=Cc1ccc([N+](=O)[O-])o1`, the molecule was classed as inactive in assay [1], in assay [2], in [3], in assay [4], in [5] and in assay [6]. Also, the result in assay [7] and in assay [8] was inactive.

Turning to `Cc1cc(=O)oc2cc(O)cc(O)c12`, the outcome in [1], in assay [2], in assay [3], in [4] and in assay [5] was inactive. Moreover, the half-maximal activity concentration (AC50) in assay [6] is 41700 nM (active).

As to `CN(C)c1ccc(CCO)cc1`, the outcome in [1], in assay [2], in assay [3], in [4] and in [6] was inactive.

As to `c1ccc2c(c1)CCc1ccccc1N2`, the outcome in [1], in assay [2], in assay [3], in [4], in [6] and in [9] was inactive. Moreover, the result in [10], in assay [11], in assay [12], in assay [13] and in assay [14] was inactive.

`CC[C@@H](C(=O)[C@@H](C)[C@@H](O)[C@H](C)[C@@H]1O[C@@H]([C@@H](CC)C(=O)O)CC[C@@H]1C)[C@H]1O[C@]2(C=C[C@@H](O)[C@]3(CC[C@@](C)([C@H]4CC[C@](O)(CC)[C@H](C)O4)O3)O2)[C@H](C)C[C@@H]1C`: the molecule was classed as inactive in [1], in assay [2], in assay [3], in [4] and in [6].

Take `Nc1cccc2c1CN(C1CCC(=O)NC1=O)C2=O` (stereo not drawn): the call in assay [1], in assay [2], in [3], in assay [4], in assay [6] and in [17] was inactive. The call in assay [21] and in assay [22] was inactive. In addition, the AC50 in assay [15] was 132 nM (active); in [16], 328 nM (active); in [18], 293 nM (active); in [19], 5.03 nM (active); in [20], 132 nM (active).

The term AC50 denotes the concentration giving half of the maximal activity seen.
